Drawing on PubChem BioAssay (NCATS), this text covers Potency for 33 compounds.

Results filed as inconclusive are left out. Where a call stands in place of a potency, no number is given. Calls of active or inactive are those of the source. Calls come from the whole dose curve.
Potency is the fitted concentration of half-maximal effect.

Chain of Atrial natriuretic peptide receptor 2 (Homo sapiens) (P20594 whole entry, looked up): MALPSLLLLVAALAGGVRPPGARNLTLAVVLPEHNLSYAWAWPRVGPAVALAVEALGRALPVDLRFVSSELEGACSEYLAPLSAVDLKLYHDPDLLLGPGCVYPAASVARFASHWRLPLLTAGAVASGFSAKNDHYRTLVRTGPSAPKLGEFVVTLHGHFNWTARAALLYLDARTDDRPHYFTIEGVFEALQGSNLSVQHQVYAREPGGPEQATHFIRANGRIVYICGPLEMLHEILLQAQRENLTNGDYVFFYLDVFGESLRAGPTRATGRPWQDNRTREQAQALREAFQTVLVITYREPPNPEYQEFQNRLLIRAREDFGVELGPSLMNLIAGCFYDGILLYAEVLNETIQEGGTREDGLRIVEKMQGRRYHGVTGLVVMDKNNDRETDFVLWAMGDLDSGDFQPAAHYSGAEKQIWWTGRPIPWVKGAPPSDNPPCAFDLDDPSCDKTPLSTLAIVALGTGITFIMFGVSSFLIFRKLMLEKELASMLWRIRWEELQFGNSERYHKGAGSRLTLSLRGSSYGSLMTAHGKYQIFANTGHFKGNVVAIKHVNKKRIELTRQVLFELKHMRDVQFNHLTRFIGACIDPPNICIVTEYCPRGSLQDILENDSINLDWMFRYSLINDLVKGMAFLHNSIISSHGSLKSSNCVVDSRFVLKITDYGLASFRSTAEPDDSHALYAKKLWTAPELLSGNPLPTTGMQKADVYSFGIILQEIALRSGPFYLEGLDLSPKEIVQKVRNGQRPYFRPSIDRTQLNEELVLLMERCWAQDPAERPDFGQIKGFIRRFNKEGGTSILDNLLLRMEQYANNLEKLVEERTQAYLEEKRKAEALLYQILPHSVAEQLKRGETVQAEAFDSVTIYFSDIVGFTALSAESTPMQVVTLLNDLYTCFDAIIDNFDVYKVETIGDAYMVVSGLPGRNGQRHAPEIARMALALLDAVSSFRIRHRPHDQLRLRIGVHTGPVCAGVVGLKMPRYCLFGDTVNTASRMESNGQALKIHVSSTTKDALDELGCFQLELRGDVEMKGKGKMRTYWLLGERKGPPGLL

This experiment addresses Atrial natriuretic peptide receptor 2 (Homo sapiens) (UniProt P20594). The experiment in a line: Natriuretic polypeptide receptor (hNpr2) antagonism - Pilot subtype selectivity assay (AID 1347050). Conditions: NPR2-expressing cells, cGMP antagonist-mode read-out; series mostly up to 38.3 µM. On the procedure:
F. Fan, B. F. Binkowski, B. L. Butler, P. F. Stecha, M. K. Lewis, K. V. Wood, Novel genetically encoded biosensors using firefly luciferase. ACS Chem Biol 3, 346-351 (2008).
PROTOCOL TABLE (as described by Inglese J, Shamu CE and Guy RK. 2007)
SEQUENCE No. (e.g., 1, 2, 3, etc.); […] (e.g., Cells, Incubation, Reagent, etc.); VALUE and DESCRIPTION.
1. Cells. Seed 1500 HEK293 cGMP-sensor cells expressing hNpr2 per well in 4uL into Greiner 1536-well white/solid bottom high base, TC plates.
2. Incubation. Incubate plated cells at 37C in 5% CO2, 95% RH overnight.
3. Reagent. Add 1uL per well GloSensor reagent from Promega (2% final concentration) or CO2 independent media vehicle control to respective columns of Greiner 1536-well plates.
4. Incubation. Incubate plated cells at ambient temperature for 2 h., protect from light.
5. Compounds. Library compounds and DMSO vehicle control added at 23nL per well, transferred by Pin Tool.
6. Incubation. Incubate plated cells for 30 min. at ambient temperature, protect from light.
7. Detector. GloSensor baseline pre-read luminescence measured using CCD-based camera (Viewlux).
8. Compound. Add 1uL of hNppC peptide to 1 nM final concentration to stimulate hNpr2 or CO2 independent media as vehicle control.
9. Incubation. Incubate treated cells at ambient temperature for 20 min., protect from light.
10. Detector. GloSensor post-hNppC luminescence measured using CCD-based camera (Viewlux).
NOTES (numbers refer to Sequence numbers above)
1. HEK293 cells expressing hNpr2 and GIP/pGS-40F were grown to 85-95% confluence (48-72 h) in T175 culture flasks (CO2 independent media supplemented with 10% FBS, 1% Pen/Strep antibiotics, and 1 ug/mL puromycin). Trypsinize and harvest cells from T175 culture flasks and filter through 40 um cell strainer. Cells counted with Invitrogen Countess (30,000,000 - 50,000,000 cells/flask). Cells diluted to a final concentration of 375 cells/uL in CO2 independent media and a Millipore multidrop used to dispense 1500 cells per well (4uL/well) into 9 x1536-well Greiner White/Solid bottom, high base tissue-culture treated (TC) plates and one Aurora 1536-well Black/Clear bottom, low base, TC plate (for visual inspection of cell health throughout the duration of the assay).
2. Cells incubated for 24 h. at 37C in 95% RH incubator with metal lid having gas-exchange holes.
3. Prepare GloSensor Reagent (Promega): Reconstitute GloSensor luciferase substrate by adding 8.2mL Hepes buffer to 250mg substrate, mix well, protect from light and stored at -80C. Prepare a fresh 12% GloSensor solution in CO2 independent supplemented plating media (see above). Mix well and store at ambient temperature, protected from light. 1uL 12% GloSensor Luciferase Reagent added (2% final concentration) to respective columns of 9 x 1536-well Greiner plate with BioRaptr, 1uL CO2 independent plating media added to respective columns as vehicle control with BioRaptr.
4. Cells incubated for 2 h. at ambient temperature, protected from light with metal lid having gas-exchange holes.
5. 23nL of LOPAC1280 library compounds (7 plates) or DMSO vehicle control transferred to 9 Greiner white/solid bottom high base, TC plates in 7 interplate 1:5 titrations (see Yasgar, A. et al. 2008) with Pintool. Two of the 9 plates are DMSO-only in compound field at beginning and end of compound library-treated plates.
6. Cells incubated for 30-50 min. at ambient temperature protected from light with metal lid having gas-exchange holes.
7. Read cellular baseline GloSensor luminescence in presence of test library compounds on the ViewLux [Exposure = 10 s.; Gain = High; Speed = Slow; and Binning = 2X.]
8. hNppC peptide agonist solution prepared at 1 mM (in H2O) stock concentration. From this a working dilution was prepared at 6 nM in CO2 Independent media. […]
Consider `Nc1nc(OCc2ccccc2)c2[nH]cnc2n1`, for which the Potency entry was “inactive”. With `CCN(CC)C(=S)SSC(=S)N(CC)CC` the figure was 5.21 µM (active); with `O=c1c(O)c(-c2ccc(O)cc2O)oc2cc(O)cc(O)c12`, “inactive”; with `NCCCCNCCCN`, “inactive”. As to `COc1ccc2cc([C@H](C)C(=O)O)ccc2c1`, the Potency result is “inactive”.

Turning to `Nc1ccn([C@@H]2O[C@H](CO)[C@@H](O)C2O)c(=O)n1` (stereo partly drawn), the Potency entry is “inactive”.

As to `O=C1c2ccccc2-c2n[nH]c3cccc1c23`, the Potency result was “inactive”. The entry for `O=C(O)c1cccnc1Nc1cccc(C(F)(F)F)c1` is “inactive”; for `O=C1NC(=O)C(c2ccccc2[N+](=O)[O-])=C1Nc1ccc(O)c(Cl)c1` it is “inactive”; for `OC(CN1CCN(c2cccc(Cl)c2)CC1)C(c1ccccc1)c1ccccc1` (stereo not drawn) it is “inactive”.

On to `O=c1ccc2ccc(O)c(O)c2o1`, for which the Potency result is “inactive”.

For `CN(C)CCCC1(c2ccc(F)cc2)OCc2cc(C#N)ccc21` (stereo not drawn), the Potency entry was “inactive”. The entry for `NC(=NCc1ccccc1)NC(=O)c1nc(Cl)c(N)nc1N` is “inactive”; for `Oc1ccc(-c2nc(-c3ccc(F)cc3)c(-c3ccncc3)[nH]2)cc1` it is “inactive”. The entry for `COc1cc2c(cc1OC)C1CC(=O)C(CC(C)C)CN1CC2` (stereo not drawn) is “inactive”. Regarding `NNc1nncc2ccccc12`, the Potency result is “inactive”. With `COc1cc2nc(N3CCN(C(=O)C4CCCO4)CC3)nc(N)c2cc1OC` (stereo not drawn) the entry was “inactive”. The entry for `COc1ccccc1N1CCN(CCN(C(=O)C2CCCCC2)c2ccccn2)CC1` is “inactive”.

As for `CCOC(=O)C(C)Oc1cccc2c(=O)n(CC(=O)Nc3ccc4c(c3)OCCO4)ccc12` (stereo not drawn), the Potency result was “inactive”. For `O=C1c2c(O)cc(O)cc2OC(c2ccc(O)c(O)c2)C1O` (stereo not drawn), the Potency entry was “inactive”. As for `C[C@H](Cc1ccc(O)c(O)c1)[C@@H](C)Cc1ccc(O)c(O)c1`, the Potency result is “inactive”.

Take `O=c1cc(N2CCOCC2)oc2c(-c3ccccc3)cccc12`: the Potency result was “inactive”. Consider `CC1(C)NC(=O)N(c2ccc([N+](=O)[O-])c(C(F)(F)F)c2)C1=O`, for which the Potency result is “inactive”. The entry for `C[C@@H](N)C1CCC(C(=O)Nc2ccncc2)CC1` (stereo partly drawn) is “inactive”; for `O=c1c(O)c(-c2cc(O)c(O)c(O)c2)oc2cc(O)cc(O)c12` it is “inactive”; for `CC1(C)C(=O)N(CCN2CCC(C(=O)c3ccc(F)cc3)CC2)c2ccccc21` it is “inactive”. With `CC(C)c1ccc2c(c1)c(SC(C)(C)C)c(CC(C)(C)C(=O)O)n2Cc1ccc(Cl)cc1` the entry was “inactive”. With `O=C(c1ccccc1)c1ccc2n1CCC2C(=O)O` (stereo not drawn) the entry was “inactive”; with `Nc1nc(N)c(N=O)c(OCC2CCCCC2)n1`, “inactive”; with `CC(=O)O[C@H]1C(=O)[C@@]2(C)C([C@H](OC(=O)c3ccccc3)[C@]3(O)C[C@H](OC(=O)[C@H](O)[C@@H](NC(=O)c4ccccc4)c4ccccc4)C(C)=C1C3(C)C)[C@]1(OC(C)=O)CO[C@@H]1C[C@@H]2O` (stereo partly drawn), “inactive”.

In the case of `O=C(CCc1ccc(O)cc1)c1c(O)cc(O)cc1O`, the Potency entry is “inactive”. With `CNC[C@H](O)c1ccc(O)c(O)c1` the entry was “inactive”; with `CC(=O)N1CCN(c2ccc(OC[C@H]3CO[C@](Cn4ccnc4)(c4ccc(Cl)cc4Cl)O3)cc2)CC1`, “inactive”.
